From the supplement of paper PMC10981050
Where “and” joins values, the source holds several entries; their conditions need not be identical. Identical values can stand only once. Counter-ions that a name gives are not always drawn.

Tests used:
Assay in all cases: cell viability relative to vehicle control; higher = less cytotoxic
Conditions in all cases: 10 µM
K562 = system: K562
Outline: (§1)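 Each screen used CRISPR-edited mutant and wild-type clones from four leukaemia lines. Compounds were acoustically dispensed at a single 10 µM dose, and CellTiter-Glo luminescence was read after 48 h with the supernatant first removed. Viability was analysed in Genedata Screener and given as percent of the on-plate vehicle control.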

MARIMO = system: MARIMO
Outline: as §1

MOLM14 = system: MOLM14
Outline: as §1

OCI-AML2 = system: OCI-AML2
Outline: as §1

| Structure (SMILES) | cell viability (K562; SRSF2 genotype: SRSF2 P95H/wt) | cell viability (K562; SRSF2 genotype: SRSF2 wt/wt) [%] | cell viability (MARIMO; SRSF2 genotype: SRSF2 P95H/wt) [%] | cell viability (MARIMO; SRSF2 genotype: SRSF2 wt/wt) [%] | cell viability (MOLM14; SRSF2 genotype: SRSF2 P95H/wt) [%] | cell viability (MOLM14; SRSF2 genotype: SRSF2 wt/wt) [%] | cell viability (OCI-AML2; SRSF2 genotype: P95H/wt) [%] | cell viability (OCI-AML2; SRSF2 genotype: wt/wt) [%] |
| --- | --- | --- | --- | --- | --- | --- | --- | --- |
| CCN=C1N[C@@H]2[C@@H](O)[C@H](O)[C@@H](CO)O[C@@H]2S1 [Thiamet G] | 99.9% and 104% | 101 | 103 | 106 | 92.8 | 99.8 | 101 | 107 |
| Oc1ccc2c(c1)OC[C@H]1c3cc4c(cc3O[C@@H]21)OCO4 [Maackiain] | 82.8% and 87.4% | 79.4 | 80 | 83.8 | 90.7 | 85.4 | 82.3 | 84.6 |
| Cc1ccc(C=O)o1 [5-Methyl furfural] | 104% | 95.7 | 99.8 | 94.2 | 99.1 | 101 | 103 | 103 |
| COc1cc(C(=O)OCCCCNC(=N)N)cc(OC)c1O [Leonurine Hydrochloride] | 95.9% and 95.7% | 101 | 98.8 | 95.4 | 98 | 102 | 101 | 98.6 |
| Cn1cc(-c2ccc3c(c2)CCN3C(=O)Cc2cccc(C(F)(F)F)c2)c2c(N)ncnc21 | 37.6% and 52.8% | 39.2 | 60.5 | 62.1 | 16.1 | 16 | 26.3 | 28.8 |
| COc1cc(N2CCN(C)CC2)ccc1Nc1nccc(-c2cn(C)c3cnccc23)n1 | 63.7% and 63.4% | 79.2 | 41 | 39.1 | 3.24 | 1.65 | 6.46 | 11.4 |
| CCCCCCOC(=O)NC(=N)c1ccc(NCc2nc3cc(C(=O)N(CCC(=O)OCC)c4ccccn4)ccc3n2C)cc1 [BIBR-1048 (Dabigatran)] | 67% and 66.3% | 67.2 | 55.2 | 55 | 0.49 | 0.53 | 55 | 35.7 |
| COc1ccc(C(=O)C(=O)c2ccc(OC)cc2)cc1 | 104% and 97.9% | 104 | 95.5 | 105 | 100 | 106 | 94.5 | 90.8 |
| NC(=O)c1cccc2[nH]c(-c3ccc(C4CCCN4)cc3F)nc12 (centres undefined) | 94.1% and 89.6% | 80.1 | 72.9 | 80.5 | 47.7 | 33 | 47.9 | 54.3 |
| CC[C@H](C)C(=O)O[C@H]1C[C@@H](C)C=C2C=C[C@H](C)[C@H](CC[C@@H]3C[C@@H](O)CC(=O)O3)[C@H]21 [Lovastatin (Mevacor)] | 86.3% and 96.8% | 68.8 | 74 | 68.5 | 82.9 | 100 | 64.3 | 77.8 |
| OC(CC1c2ccccc2-c2cncn21)C1CCCCC1 (centres undefined) | 85.4% and 94.1% | 97.5 | 80 | 93.1 | 90.6 | 93.5 | 89.8 | 99.7 |
| O=S(=O)(O)CCSSCCS(=O)(=O)O [Dimesna] | 107% and 101% | 95 | 99.3 | 103 | 96.3 | 99.6 | 106 | 105 |
| CC(=O)Nc1cccc2c1c(Sc1ccc(Cl)cc1)c(C)n2CC(=O)O | 108% and 110% | 100 | 108 | 112 | 105 | 106 | 101 | 108 |
| COC(=O)C1=CC[C@@]23CC[C@@H]([C@@](C)(/C=C/C=C(\C)C(=O)O)OC2=O)[C@@]3(OC(C)=O)CC1 [Pseudolaric Acid B] | 18.7% and 39.2% | 33.1 | 6.72 | 9.79 | 15.9 | 3.39 | 8.39 | 11.6 |
| Cc1cc(NS(=O)(=O)c2ccc(N)cc2)nc(C)n1 [sulfaisodimidine] | 103% | 112 | 106 | 101 | 106 | 106 | 112 | 102 |
| CC(C)=CC(=O)O[C@H]1Cc2cc3ccc(=O)oc3cc2OC1(C)C [Decursin] | 89.5% and 93.4% | 90 | 81.6 | 88.5 | 91.1 | 92.5 | 83.7 | 87 |
| CCCN(CCC)CCc1cccc2c1CC(=O)N2 [Ropinirole HCl] | 98.9% and 97.5% | 95.9 | 103 | 100 | 103 | 102 | 100 | 89.4 |
| COc1cc2c(=O)c(-c3ccc(O)cc3)coc2cc1O[C@@H]1O[C@H](CO)[C@@H](O)[C@H](O)[C@H]1O [Glycitin] | 98% and 97.4% | 101 | 95.2 | 103 | 97.1 | 103 | 89.3 | 87 |
| C[C@H]1[C@H](C)CC[C@]2(C(=O)O)CC[C@]3(C)C(=CC[C@@H]4[C@@]5(C)CCC(=O)C(C)(C)[C@@H]5CC[C@]43C)[C@H]12 [Ursonic acid] | 37.2% and 50.8% | 55.8 | 27.6 | 19 | 28.4 | 19.4 | 24.6 | 16.9 |

| Structure (SMILES) | cell viability (K562; SRSF2 genotype: SRSF2 P95H/wt) | cell viability (K562; SRSF2 genotype: SRSF2 wt/wt) [%] | cell viability (MARIMO; SRSF2 genotype: SRSF2 P95H/wt) [%] | cell viability (MARIMO; SRSF2 genotype: SRSF2 wt/wt) [%] | cell viability (MOLM14; SRSF2 genotype: SRSF2 P95H/wt) [%] | cell viability (MOLM14; SRSF2 genotype: SRSF2 wt/wt) [%] | cell viability (OCI-AML2; SRSF2 genotype: P95H/wt) [%] | cell viability (OCI-AML2; SRSF2 genotype: wt/wt) [%] |
| --- | --- | --- | --- | --- | --- | --- | --- | --- |
| Cc1ncc(CCCN(C)C)cc1Nc1ncc2c(n1)-c1ccc(C(F)(F)F)cc1NC(=S)C2 | 46.2% and 57.9% | 54.3 | 49.5 | 44.5 | 18.3 | 8.47 | 16.3 | 21.1 |
| Fc1ccc2c(/C=C/c3nn[nH]n3)c[nH]c2c1 | 100% and 102% | 98.6 | 104 | 102 | 94.2 | 96.3 | 102 | 108 |
| CCCNC(=O)Nc1ccc(Oc2ncnc3cc(OC)c(OC)cc23)cc1Cl | 99.4% and 106% | 99.8 | 108 | 113 | 92 | 105 | 99.5 | 101 |
| CC(C)[C@H](N)C(=O)OCCOCn1cnc2c(=O)nc(N)[nH]c21 [Valaciclovir HCl] | 100% and 99% | 102 | 101 | 111 | 101 | 101 | 98.7 | 112 |
| O=C(O)c1c[nH]c2ccccc12 [Indole-3-carboxylic acid] | 103% and 92% | 100 | 97.8 | 110 | 94.3 | 101 | 92.3 | 114 |
| C[C@@H](CC[C@@]1(O)O[C@H]2C[C@H]3[C@@H]4CC[C@@H]5C[C@@H](O[C@@H]6O[C@H](CO)[C@H](O)[C@H](O)[C@H]6O[C@@H]6O[C@H](CO)[C@@H](O)[C@H](O)[C@H]6O)CC[C@]5(C)[C@H]4CC[C@]3(C)[C@H]2[C@@H]1C)CO[C@@H]1O[C@H](CO)[C@@H](O)[C@H](O)[C@H]1O [Timosaponin BII] | 93.3% and 90.7% | 89.5 | 102 | 107 | 96 | 93.5 | 49.8 | 73.6 |
| CC[C@H](C)C(=O)O[C@H]1C[C@H](O)C=C2C=C[C@H](C)[C@H](CC[C@@H](O)C[C@@H](O)CC(=O)O)[C@H]21 [Pravastatin sodium] | 103% and 97.3% | 92.3 | 95.2 | 103 | 104 | 102 | 91 | 105 |
| N#Cc1cc2cc(CN3CCC(Nc4ncnc5sc(CC(F)(F)F)cc45)CC3)ccc2[nH]1 | 3.53% and 2.57% | 19.3 | 44.3 | 51.2 | 22.6 | 23.4 | 0.63 | 21.5 |
| CC(C)=CCc1cc2c(cc1O)oc(=O)c1c3ccc(O)cc3oc21 [Psoralidin] | 98.2% and 95.7% | 95.2 | 98 | 106 | 115 | 107 | 98 | 98.9 |
| CO[C@@H]1[C@@H](O[C@@H]2O[C@H](C)[C@@H](O[C@H]3C[C@@](C)(O)[C@@H](O)[C@H](C)O3)[C@H](N(C)C)[C@H]2O)[C@@H](CC=O)C[C@@H](C)[C@@H](O[C@H]2CC[C@H](N(C)C)[C@@H](C)O2)/C=C/C=C/C[C@@H](C)OC(=O)C[C@H]1OC(C)=O [Acetylspiramycin (ASPM)] | 87.2% and 93.6% | 89.4 | 91.4 | 90.3 | 84.4 | 90.9 | 83.1 | 76.8 |
| COc1cc(-c2cc(-c3cccc(O)c3)cnc2N)cc(OC)c1OC | 13.5% and 28.9% | 15.6 | 78.2 | 72.5 | 81.9 | 83 | 83.5 | 83.1 |
| Cc1ncc(COP(=O)(O)O)c(C=O)c1O [Pyridoxal 5-phosphate monohydrate] | 97.8% and 103% | 101 | 91.2 | 107 | 99.2 | 102 | 101 | 101 |
| CN1CC[C@H](c2c(O)cc(O)c3c(=O)cc(-c4ccccc4Cl)oc23)[C@H](O)C1 [Flavopiridol (Alvocidib)] | 6.41% and 17.6% | 8.24 | 10.4 | 4.67 | 3.1 | 0.32 | 4.93 | 15.2 |
| O=C(CSc1nc2c(c(=O)n1-c1ccccc1)SCC2)Nc1ccc(-c2ccccc2)cn1 | 88.8% and 93.3% | 92.7 | 100 | 98.2 | 100 | 96.8 | 93.1 | 103 |
| CN(C/C=C/C#CC(C)(C)C)Cc1cccc2ccccc12 [Terbinafine] | 99.7% and 97.5% | 103 | 96.2 | 108 | 104 | 105 | 105 | 110 |
| N#CC[C@H](C1CCCC1)n1cc(-c2ncnc3[nH]ccc23)cn1 | 87.3% and 90% | 97.7 | 78 | 91 | 68.8 | 82.6 | 60.7 | 57.9 |
| Cc1cc2c3c([n+](C)c4ccc(F)cc4c3c1)-c1cc(F)ccc1N2C [RHPS 4 methosulfate] | 48.6% and 58.2% | 61.4 | 52.5 | 50.6 | 5.12 | 27.5 | 0.13 | 8.9 |
| CCOC(=O)c1cccc(N)c1 [Ethyl 3-Aminobenzoate methanesulfonate] | 96.7% and 92.4% | 85.1 | 87.2 | 96.5 | 88.7 | 96.5 | 94.2 | 90.7 |
| CC(=O)OCC(=O)[C@@]12OC(C)(C)O[C@@H]1C[C@H]1[C@@H]3C[C@H](F)C4=CC(=O)C=C[C@]4(C)[C@@]3(F)[C@@H](O)C[C@@]12C [Fluocinonide (Vanos)] | 100% and 105% | 108 | 110 | 106 | 107 | 94.8 | 111 | 117 |
